Measured values: PubChem BioAssay (NCI)
This is part of a sample that, as a whole, favours compounds with a hit. Of some 79,000 tested, about 15% had one in any assay. A number with no mark means an inactive call. Active and inactive are the calls of the source. Rule as the data show it: active = growth inhibition above about 70%; inactive = the rest.

Assays:
[1] = NCI Yeast Anticancer Drug Screen. Data for the rad50 strain (AID 155);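 also: 0% = growth of vehicle-only cultures of the same strain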; settings: S. cerevisiae rad50 strain growth inhibition, hits give high values
In short: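 Relative growth inhibition (compound vs vehicle) was measured in yeast with a defined repair-gene alteration.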

[2] = NCI Yeast Anticancer Drug Screen. Data for the mec2-1 strain (AID 157); settings: S. cerevisiae mec2-1 strain, hits give high values
In short: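 Strain: mec2-1 (DNA repair/cell cycle alteration). Compound exposure, then growth measured; inhibition expressed relative to vehicle.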

[3] = NCI Yeast Anticancer Drug Screen. Data for the sgs1 mgt1 strain (AID 161);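 also: 0% = growth of cultures given vehicle only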; settings: S. cerevisiae sgs1 mgt1 strain, hits give high values
In short: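 Genetically altered yeast, compound exposure, growth inhibition relative to vehicle.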

[4] = NCI Yeast Anticancer Drug Screen. Data for the cln2 rad14 strain (AID 165);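 also: 0% = growth equal to vehicle treated cultures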; settings: S. cerevisiae cln2 rad14 strain, hits give high values
In short: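 Compounds are applied to the cln2 rad14 yeast strain, and growth is then compared with that of vehicle-treated cultures to give inhibition.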

[5] = NCI Yeast Anticancer Drug Screen. Data for the bub3 strain (AID 167); settings: S. cerevisiae bub3 mutant strain, hits give high values
In short: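 Screening used yeast with an engineered genetic alteration affecting cell cycle control. Compound-exposed cultures were compared with vehicle cultures, and reduced growth was taken as inhibition.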

[6] = NCI Yeast Anticancer Drug Screen. Data for the mlh1 rad18 strain (AID 175); settings: S. cerevisiae mlh1 rad18 strain growth inhibition, hits give high values
In short: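 Read-out is yeast growth inhibition, calculated against vehicle-only controls. The compound was applied to a strain engineered with DNA damage repair alterations.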

[7] = at 5.0 µM (retest, dose inferred, filed as 0.5)
[8] = at 50.0 µM (retest, dose inferred, filed as 5.0)

SMILES: COc1ccc2c(c1)CCC(N1CCCC(O)C1)C2 (configuration not stated)
- growth inhibition [1, 7]: 13%
- growth inhibition [1, 8]: 98% (active)
- growth inhibition ([1]; at 50.0 µM): 48.9%
- growth inhibition [2, 7]: 12%
- growth inhibition [2, 8]: 99% (active)
- growth inhibition ([2]; at 50.0 µM): 56%
- growth inhibition [3, 7]: 12%
- growth inhibition [3, 8]: 98% (active)
- growth inhibition ([3]; at 50.0 µM): 87.2% (active)
- growth inhibition [4, 7]: 25%
- growth inhibition [4, 8]: 99% (active)
- growth inhibition ([4]; at 50.0 µM): 23.2%
- growth inhibition [5, 7]: 11%
- growth inhibition [5, 8]: 99% (active)
- growth inhibition ([5]; at 50.0 µM): 91.2% (active)
- growth inhibition [6, 7]: 14%
- growth inhibition [6, 8]: 98% (active)
- growth inhibition ([6]; at 50.0 µM): 71.4% (active)

SMILES: O=C1CC2(CCCC2)C(=O)N1c1ccc(N2C(=O)CC3(CCCC3)C2=O)cc1
- growth inhibition [1, 7]: 3%
- growth inhibition [1, 8]: -10%
- growth inhibition ([1]; at 50.0 µM): -11.8%
- growth inhibition [2, 7]: -3%
- growth inhibition [2, 8]: -12%
- growth inhibition ([2]; at 50.0 µM): 6.95%
- growth inhibition [3, 7]: -1%
- growth inhibition [3, 8]: -7%
- growth inhibition ([3]; at 50.0 µM): -22.4%
- growth inhibition [4, 7]: -5%
- growth inhibition [4, 8]: -7%
- growth inhibition ([4]; at 50.0 µM): 44.1%
- growth inhibition [5, 7]: 0%
- growth inhibition [5, 8]: -4%
- growth inhibition ([5]; at 50.0 µM): -0.9%
- growth inhibition [6, 7]: 1%
- growth inhibition [6, 8]: -5%
- growth inhibition ([6]; at 50.0 µM): -11.7%

SMILES: O=S(=O)(Nc1cccc(C2=NCCN2)c1)c1ccc2c(S(=O)(=O)Nc3cccc(C4=NCCN4)c3)cccc2c1
- growth inhibition [1, 7]: -3%
- growth inhibition [1, 8]: 9%
- growth inhibition ([1]; at 50.0 µM): 82.5% (active)
- growth inhibition [2, 7]: 6%
- growth inhibition [2, 8]: 2%
- growth inhibition ([2]; at 50.0 µM): 9.45%
- growth inhibition [3, 7]: -5%
- growth inhibition [3, 8]: 2%
- growth inhibition ([3]; at 50.0 µM): 88.3% (active)
- growth inhibition [4, 7]: -1%
- growth inhibition [4, 8]: 6%
- growth inhibition ([4]; at 50.0 µM): 13.6%
- growth inhibition [5, 7]: -7%
- growth inhibition [5, 8]: -12%
- growth inhibition ([5]; at 50.0 µM): 4.8%
- growth inhibition [6, 7]: -2%
- growth inhibition [6, 8]: 3%
- growth inhibition ([6]; at 50.0 µM): 78.2% (active)

SMILES: CN(NC(=O)c1cccs1)C1=NCCCN1
- growth inhibition [1, 7]: 43%
- growth inhibition [1, 8]: 83% (active)
- growth inhibition ([1]; at 50.0 µM): -18.2%
- growth inhibition [2, 7]: 8%
- growth inhibition [2, 8]: 21%
- growth inhibition ([2]; at 50.0 µM): -4.9%
- growth inhibition [3, 7]: 65%
- growth inhibition [3, 8]: 76% (active)
- growth inhibition ([3]; at 50.0 µM): -16.9%
- growth inhibition [4, 7]: 6%
- growth inhibition [4, 8]: 33%
- growth inhibition ([4]; at 50.0 µM): 10.3%
- growth inhibition [5, 7]: 18%
- growth inhibition [5, 8]: 22%
- growth inhibition ([5]; at 50.0 µM): 4.8%
- growth inhibition [6, 7]: 23%
- growth inhibition [6, 8]: 55%
- growth inhibition ([6]; at 50.0 µM): -20.7%

SMILES: O=C(Nc1ccc(C2=NCCN2)cc1)c1ccc(C(=O)Nc2ccc(C3=NCCN3)cc2)c(Cl)c1
- growth inhibition [1, 7]: 42%
- growth inhibition [1, 8]: 97% (active)
- growth inhibition ([1]; at 50.0 µM): 51.2%
- growth inhibition [2, 7]: 25%
- growth inhibition [2, 8]: 98% (active)
- growth inhibition ([2]; at 50.0 µM): 78.7% (active)
- growth inhibition [3, 7]: 57%
- growth inhibition [3, 8]: 99% (active)
- growth inhibition ([3]; at 50.0 µM): 76% (active)
- growth inhibition [4, 7]: 43%
- growth inhibition [4, 8]: 96% (active)
- growth inhibition ([4]; at 50.0 µM): 80% (active)
- growth inhibition [5, 7]: 54%
- growth inhibition [5, 8]: 98% (active)
- growth inhibition ([5]; at 50.0 µM): 68.5%
- growth inhibition [6, 7]: 35%
- growth inhibition [6, 8]: 95% (active)
- growth inhibition ([6]; at 50.0 µM): 87.8% (active)

SMILES: CCCOc1cc(C(=O)OCCN(CC)CC)cc(OCCC)c1OCCC
- growth inhibition [1, 7]: 6%
- growth inhibition [1, 8]: 29%
- growth inhibition ([1]; at 50.0 µM): 36.9%
- growth inhibition [2, 7]: 6%
- growth inhibition [2, 8]: 19%
- growth inhibition ([2]; at 50.0 µM): 15.8%
- growth inhibition [3, 7]: 4%
- growth inhibition [3, 8]: 43%
- growth inhibition ([3]; at 50.0 µM): 44.8%
- growth inhibition [4, 7]: 8%
- growth inhibition [4, 8]: 13%
- growth inhibition ([4]; at 50.0 µM): 15.1%
- growth inhibition [5, 7]: -21%
- growth inhibition [5, 8]: 12%
- growth inhibition ([5]; at 50.0 µM): 23%
- growth inhibition [6, 7]: 0%
- growth inhibition [6, 8]: 41%
- growth inhibition ([6]; at 50.0 µM): 61.8%

SMILES: COc1ccc(-c2n[nH]c(C(F)(F)F)c2N=NN(C)C)cc1OC
- growth inhibition [1, 7]: 97% (active)
- growth inhibition [1, 8]: 98% (active)
- growth inhibition ([1]; at 50.0 µM): 98.9% (active)
- growth inhibition [2, 7]: 99% (active)
- growth inhibition [2, 8]: 99% (active)
- growth inhibition ([2]; at 50.0 µM): 99.5% (active)
- growth inhibition [3, 7]: 99% (active)
- growth inhibition [3, 8]: 99% (active)
- growth inhibition ([3]; at 50.0 µM): 99.4% (active)
- growth inhibition [4, 7]: 99% (active)
- growth inhibition [4, 8]: 99% (active)
- growth inhibition ([4]; at 50.0 µM): 99.4% (active)
- growth inhibition [5, 7]: 99% (active)
- growth inhibition [5, 8]: 99% (active)
- growth inhibition ([5]; at 50.0 µM): 99.4% (active)
- growth inhibition [6, 7]: 99% (active)
- growth inhibition [6, 8]: 99% (active)
- growth inhibition ([6]; at 50.0 µM): 99.6% (active)

SMILES: S=c1sc2nc(Cl)nc(Cl)c2s1
- growth inhibition [1, 7]: 99% (active)
- growth inhibition [1, 8]: 99% (active)
- growth inhibition ([1]; at 50.0 µM): 87.1% (active)
- growth inhibition [2, 7]: 100% (active)
- growth inhibition [2, 8]: 99% (active)
- growth inhibition ([2]; at 50.0 µM): 88.3% (active)
- growth inhibition [3, 7]: 100% (active)
- growth inhibition [3, 8]: 99% (active)
- growth inhibition ([3]; at 50.0 µM): 89.5% (active)
- growth inhibition [4, 7]: 97% (active)
- growth inhibition [4, 8]: 99% (active)
- growth inhibition ([4]; at 50.0 µM): 89.5% (active)
- growth inhibition [5, 7]: 100% (active)
- growth inhibition [5, 8]: 100% (active)
- growth inhibition ([5]; at 50.0 µM): 87.4% (active)
- growth inhibition [6, 7]: 99% (active)
- growth inhibition [6, 8]: 98% (active)
- growth inhibition ([6]; at 50.0 µM): 89.3% (active)

SMILES: Cc1cc(=O)oc2c3c(ccc12)OC(c1ccc(Br)cc1)CC3=O (configuration not stated)
- growth inhibition [1, 7]: 28%
- growth inhibition [1, 8]: 24%
- growth inhibition ([1]; at 50.0 µM): 6.65%
- growth inhibition [2, 7]: 15%
- growth inhibition [2, 8]: 12%
- growth inhibition ([2]; at 50.0 µM): -7.8%
- growth inhibition [3, 7]: 19%
- growth inhibition [3, 8]: 20%
- growth inhibition ([3]; at 50.0 µM): 6.8%
- growth inhibition [4, 7]: 11%
- growth inhibition [4, 8]: 27%
- growth inhibition ([4]; at 50.0 µM): -12.8%
- growth inhibition [5, 7]: 24%
- growth inhibition [5, 8]: 23%
- growth inhibition ([5]; at 50.0 µM): -3%
- growth inhibition [6, 7]: 22%
- growth inhibition [6, 8]: 15%
- growth inhibition ([6]; at 50.0 µM): -6.6%
